Inconclusive results are not listed. Where a call stands in place of a potency, no number is given. Activity calls are given as the source filed them. Calls come from the whole dose curve; as a rule, active = well fitted antagonist curve with a large enough effect in the main read-out, with a control signal flat; inconclusive = small, poorly fitted or top-dose-only effect; inactive = no such curve, though single readings can be large or run the other way.
biological target: Neuropeptide S receptor (Homo sapiens) (UniProt Q6W5P4); experiment: Confirmation Concentration-Response Assay for Antagonists of the Neuropeptide S Receptor: Calcium Signal Transduction; details: CHO-NPSR cells, NPS-induced calcium flux, FDSS; series mostly up to 19.3 µM
Sequence (Q6W5P4 whole entry, looked up): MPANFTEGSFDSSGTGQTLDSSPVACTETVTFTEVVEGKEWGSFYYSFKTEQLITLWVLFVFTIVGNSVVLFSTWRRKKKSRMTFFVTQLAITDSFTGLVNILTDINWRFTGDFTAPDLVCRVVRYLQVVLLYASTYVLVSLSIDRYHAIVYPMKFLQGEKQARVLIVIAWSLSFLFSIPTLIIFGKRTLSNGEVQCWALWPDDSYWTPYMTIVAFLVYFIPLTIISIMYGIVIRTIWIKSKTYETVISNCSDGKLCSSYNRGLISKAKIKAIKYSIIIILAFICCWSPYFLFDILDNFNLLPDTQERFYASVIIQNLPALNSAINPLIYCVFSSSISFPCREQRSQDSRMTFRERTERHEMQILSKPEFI
Excerpt: NIH Chemical Genomics Center [NCGC] NIH Molecular Libraries Probe Production centers Network [MLPCN] MLPCN Grant: X01-DA026210-01 Assay Submitter (PI): Heilig, Markus Alexander NCGC Assay Overview: Neuropeptide S receptor (NPSR), previously known as GPR154, is a recently de-orphanized G protein coupled receptor. Its endogenous ligand is the 20 amino acids peptide Neuropeptide S (NPS). […] NPS and its receptor are found in various tissues. Specifically they are highly expressed in brain areas that have been implicated in modulation of arousal, stress and anxiety. Central administration of NPS in mice produces an unusual profile of activity by inducing wakefulness and arousal, while at the same time suppressing anxiety. Therefore, NPSR may represent a novel drug target for the treatment of sleep and anxiety disorders. To identify NPSR antagonists, we developed a cell-based assay with transfected NPS receptor. NPS can stimulate the production of cAMP as well as release intracellular calcium in Chinese hamster ovary cells stably expressing NPS receptor. This change in intracellular calcium can be detected using a calcium indicator dye on a calcium imaging plate reader system (FDSS).
NCGC Assay Protocol Summary: A Chinese hamster ovary (CHO) cell line stably expressing the NPS receptor (CHO-NPSR) was obtained from Dr. Heilig lab at NIAAA and maintained in F-12 Kaighn's media (Invitrogen, Carlsbad, CA, 21127) supplemented with 10 % FBS, 100 units/ml penicillin, 100 ug/ml streptomycin and 250 ug/ml geneticin at 37C, 5% CO2 in a humidified atmosphere. Before the assay, aliquots of cells were frozen and stored at -135C. The assay was performed on a FDSS-7000 kinetic plate reader in 1536-well format. For both agonist (1-220s) and antagonist (221-400s) phases, the maximums of kinetic fluorescence responses were converted separately into text files using the instrument's software data export utility. Data for agonist response were normalized to the controls for basal activity (DMSO only) and 100% activation (NPS). […] AC50 values were determined from concentration-response data modeled with the standard Hill equation. NPS 1536-well FDSS assay protocol: (1) Frozen CHO-NPSR cells were thaw, washed once with fresh media and resuspended in F-12 Kaighn's media supplemented with 10 % FBS, 100 units/ml penicillin and 100 ug/ml streptomycin. Cells were plated at 3 ul/well (1200 cells) to black, clear-bottom, tissue-culture treated 1536-well plates, and then cultured at 37C, 5 % CO2 for 16 to 30 hours. (2) Add 3 ul of calcium dye (from High Performance PBX Calcium Assay Kit, BD Biosciences). The calcium dye was prepared according to the manufactory's instruction. (3) Incubation at 37C, 5 % CO2 for 60 to 120 min. (4) Load plates to FDSS-7000. The following steps were performed on FDSS-7000. (5) Record fluorescent background (Ex 480 nm, Em 520-560 nm) for 10 s. (6) Add 23 nl/well of compound in DMSO solution. The final titration for each compound was between 0.6 nM and 46 uM. Record agonist response for 210 s. (7) Add 2 ul of stimulation reagent (1X HBSS buffer, 0.1% BSA, 60 nM NPS). Record antagonist response for 140 s. Keywords: MLSMR, MLPCN, NIH Roadmap, qHTS, NCGC, NPS, Neuropeptide S Antagonists

| Compound | Potency |
| --- | --- |
| O=C(/C(=C/c1ccc(Cl)cc1)c1nc2ccccc2[nH]1)c1cccs1 | 8910 nM (active) |
| O=C(Nc1nccs1)C1CCCN1S(=O)(=O)c1ccc(Cl)cc1 (stereo not given) | inactive |
| CN(Cc1cc(=O)[nH]c2ccccc12)C(=O)c1ccccc1 | inactive |
| COc1cc(/C=C2\SC(c3ccc(C)cc3)=NC2=O)cc(OC)c1O | inactive |
| COc1ccc(OC)c(C2C(C(=O)Nc3nc4ccccc4s3)=C(C)NC3=C2C(=O)CCC3)c1 (stereo not given) | 2820 nM (active) |
| c1cncc(-c2nc(-c3ccco3)cs2)c1 | inactive |
| CN(C)C(=O)Oc1cccc([N+](C)(C)C)c1 | inactive |
| CCC(C)(C)NC(=O)Cc1ccc(C)cc1 | inactive |
| Cc1ccc(S(=O)(=O)Nc2cccc3ncccc23)s1 | 3160 nM (active) |
| CN(C)C(=S)N=Nc1[nH]c2ccccc2c1O | inactive |
| CCC(Sc1ccc2nnc(-c3cccnc3)n2n1)C(=O)O (stereo not given) | inactive |
| COc1cccc(N2CCN(c3ncnc4c3[nH]c3ccc(F)cc34)CC2C)c1 (stereo not given) | 631 nM (active) |
| CCN(CC)S(=O)(=O)c1ccc2c(c1)nc(SC(C)C(N)=O)n2-c1ccc(OC)cc1 (stereo not given) | inactive |
| Cc1nnc(NC(=O)c2cccc(S(=O)(=O)N3CCc4ccccc43)c2)s1 | inactive |
| COc1ccc(-c2cc(N)n(S(=O)(=O)c3c(F)c(F)c(F)c(F)c3F)n2)cc1OC | 7080 nM (active) |
| Oc1ccc(N=Nc2nccs2)c(O)c1 | inactive |
| Cc1cccnc1NC(=O)c1c(O)c2cccc3c2n(c1=O)CCC3 | inactive |
| CCCCCN1C=CC=C/C1=C\C=C(C#N)C#N | inactive |
| O=C(CSC1=NCCS1)Nc1ccnc2ccccc12 | inactive |
| O=C(O)c1cccc(Nc2ncnc3ccccc23)c1 | inactive |

| Compound | Potency |
| --- | --- |
| O=[N+]([O-])c1cc2c(cc1/C=N/n1c(-c3ccccc3)n[nH]c1=S)OCO2 | inactive |
| CCOC(=O)C1CCCN(c2ncnc3c2oc2ccccc23)C1 (stereo not given) | 12600 nM (active) |
| O=C1CC(NCc2ccncc2)C(=O)N1c1ccccc1 (stereo not given) | inactive |
| O=C(COC(=O)c1ccccc1C(=O)c1ccc(Cl)c([N+](=O)[O-])c1)NC1CCCCCC1 | 4470 nM (active) |
| COc1ccc(NC(=O)/C(Cl)=C(/Cl)S(=O)Cc2ccc(C)cc2)cn1 (stereo not given) | 2240 nM (active) |
| Cn1c(COc2ccccc2)nnc1SCc1cc(=O)[nH]c2ccccc12 | inactive |
| Cc1ccc2nc3ccc(N4CCCCCCC4)nn3c(=O)c2c1 | inactive |
| CCC(c1nnnn1C1CCCC1)N1CCN(c2ccccc2)CC1 (stereo not given) | inactive |
| COC(=O)c1ccc(C(=O)OC)c(NC(=O)CSc2cccc[n+]2[O-])c1 | inactive |
| C/C(=N\Nc1ncc(Cl)cc1Cl)c1ccccn1 | 2510 nM (active) |
| CCSc1nc2c(c(=O)n1Cc1ccccc1)SC(C)C2 (stereo not given) | inactive |
| COc1ccc(N(CC(=O)Nc2cccc(SC)c2)S(C)(=O)=O)cc1Cl | inactive |
| CC(=O)c1sc(N/N=C\c2ccccc2O)nc1C | 1120 nM (active) |
| Cc1ccc(-n2ncc3c(NCc4ccc5c(c4)OCO5)ncnc32)c(C)c1 | inactive |
| Brc1ccc(CSc2ncn[nH]2)cc1 | inactive |
| N=C1c2ccccc2CN1c1ccc(N2CCOCC2)c(S(=O)(=O)Nc2ccc(Cl)cc2)c1 | 1410 nM (active) |
| Cc1ccc(NC(=S)NNC(C)(C)C)cc1 | inactive |
| Cc1nn(C(=O)c2cccs2)c(N)c1-c1ccccc1 | inactive |
| CCC(C)n1c(=O)c(C(=O)Nc2ccccc2S(N)(=O)=O)c(O)c2ccccc21 (stereo not given) | inactive |
| COCCCn1c(SCc2cc(=O)[nH]c3ccccc23)nnc1-c1ccco1 | inactive |
